Screens from PubChem BioAssay.
FLuc inh: inhibitors of firefly (Photinus pyralis) luciferase | P08659 | purified P. pyralis luciferase, luminescence, biochemical | Potency, µM (series often up to 115 µM), actives largely listed as inhibitors | hit rate 2.5% among 76,000; also: nearly all actives have a fitted effect of over 65% in size
Target sequence (P08659 whole entry, looked up): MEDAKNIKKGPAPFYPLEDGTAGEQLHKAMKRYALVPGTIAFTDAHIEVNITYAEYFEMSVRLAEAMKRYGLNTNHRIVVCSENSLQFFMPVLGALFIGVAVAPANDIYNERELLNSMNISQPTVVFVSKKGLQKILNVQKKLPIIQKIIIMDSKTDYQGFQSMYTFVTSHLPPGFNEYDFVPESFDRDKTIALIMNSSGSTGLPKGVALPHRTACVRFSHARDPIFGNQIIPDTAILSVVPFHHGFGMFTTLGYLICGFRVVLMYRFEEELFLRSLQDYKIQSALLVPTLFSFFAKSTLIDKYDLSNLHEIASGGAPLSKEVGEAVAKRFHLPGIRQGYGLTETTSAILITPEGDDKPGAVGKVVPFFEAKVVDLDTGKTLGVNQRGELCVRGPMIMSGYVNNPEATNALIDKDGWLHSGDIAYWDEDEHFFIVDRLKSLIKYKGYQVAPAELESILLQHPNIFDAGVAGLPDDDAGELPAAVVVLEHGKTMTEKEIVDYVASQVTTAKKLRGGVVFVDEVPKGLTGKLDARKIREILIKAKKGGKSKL
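Cell-free enzyme assay, 10nM P. pyralis luciferase, luciferin and ATP each at 10uM. Inhibition profiled over a 6-point titration, read as luminescence.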
3T3 cytotox: kills NIH 3T3 cells | hit rate 4.3% among 94,000 | AID 1345082 | Potency, µM (doses to about 96.7 µM), for inactives: at the highest dose activity change, negative = cytotoxicity, usual class: inhibitors | NIH 3T3 viability, CellTiter-Glo ATP luminescence, 48-72 h; also: nearly all actives have a fitted effect of over 55% in size
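Viability of NIH 3T3 cells after 48 or 72 hr compound treatment at 37 °C was assessed by CellTiter-Glo, with luminescence imaged following a 10 min room-temperature step.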
HEK cytotox: cytotoxic compounds in HEK 293 cells; HEK 293 viability, ATP luminescence (CellTiter-Glo), 48-72 h; Potency, µM (top dose mostly 115 µM), for the others: at the highest dose activity change, negative = cytotoxicity, actives largely listed as inhibitors; hit rate 6.6% among 94,000; AID 1345083; also: nearly all actives have a fitted effect of over 60% in size
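250 HEK 293 cells/well; compound by pintool; incubated 48 or 72 hr at 37 degree Celsius; CellTiter-Glo added, 10 min RT, luminescence imaged.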
hNpr1 antagonist: antagonists of human natriuretic peptide receptor Npr1; P16066; HEK293 hNpr1 GloSensor cGMP, ANP-stimulated luminescence; Potency, µM (doses to about 46.3 µM), without a hit: at the highest dose activity change, negative = inhibition, actives largely listed as inhibitors; hit rate 1.6% among 76,000; calls by dose curve; also: nearly all actives have a fitted effect of over 60% in size
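HEK293 cells stably expressing human Npr1 and cGMP GloSensor pGS-40F, loaded 2 h with 2% GloSensor reagent, given compound 30 min at room temperature. Luminescence read before and 20 min after 0.1 nM hNppA.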
* hit, by the source's call; [ ] = dose if it differs, or a comment. Sampled rows, rich in hits. Any-hit rate of the full collection: about 11%. Unless noted, calls follow the shape of the dose curve; as a rule, active = well fitted curve in the direction sought with a large enough effect; inconclusive = small, poorly fitted or top-dose-only effect, or another doubt; inactive = no such curve, though single readings can be large; an effect the other way counts as inactive or inconclusive. % is scaled to controls: 0 for no effect and ±100 for the full control effect; potency is read from the fitted curve at half-maximal effect.

Results for COc1ccc(-c2onc(C)c2C(=O)NCCc2cccs2)cc1 ?
FLuc inh: inactive; 3T3 cytotox: -31%; HEK cytotox: 35µM*; hNpr1 antagonist: -14%

What do the screens show for `Cn1cc(CN2CCC(C(O)c3cccnc3)CC2)c(-c2ccc(C3CCCCC3)cc2)n1` (stereo not drawn)?
FLuc inh: inactive; 3T3 cytotox: 79µM*; HEK cytotox: 79µM*; hNpr1 antagonist: 6%

What do the screens show for `COc1ccc(C(=O)N2CCC3(CC2)CC(c2nc(C)no2)N(C)C3)cc1F` (stereo not drawn)?
FLuc inh: inactive; 3T3 cytotox: -19%; HEK cytotox: 4%; hNpr1 antagonist: 4%

What do the screens show for `CC(C)n1cnnc1C1CCCN1S(=O)(=O)c1ccccc1` (stereo not drawn)?
3T3 cytotox: -9%; HEK cytotox: -10%

What do the screens show for `CC1=C[C@@H](CN2C(=O)C(C)=C(C)C2=O)[C@H](C(C)C)C[C@H]1Cc1nc2ccc(C)cc2[nH]1`?
FLuc inh: inactive; 3T3 cytotox: 28µM*; HEK cytotox: 22µM*; hNpr1 antagonist: inconclusive

Results for Cc1nc(N2CCC(NC(=O)c3cc4ccccc4[nH]3)CC2)cc(C(F)(F)F)n1 ?
FLuc inh: inconclusive; 3T3 cytotox: inconclusive; HEK cytotox: inconclusive; hNpr1 antagonist: 7.9µM*

What do the screens show for `FC(F)(F)c1ccc(N2C3CCC2CN(Cc2ccc(Cl)cc2)C3)cc1`?
FLuc inh: inactive; 3T3 cytotox: inactive; HEK cytotox: inactive; hNpr1 antagonist: 23%

How did Cc1noc2c(NC3CCN(C)CC3)cc(-c3cccc(C(F)(F)F)c3)nc12 do in these assays?
FLuc inh: inactive; 3T3 cytotox: inconclusive; HEK cytotox: 40µM*; hNpr1 antagonist: 5%[70.6 µM]

Results for CCCCCC(=O)Nc1nc2c(s1)C[C@@H]1[C@](C)(CO)[C@H](O)CC[C@@]1(C)[C@@H]2CC(=O)N(C)Cc1ccccc1 ?
FLuc inh: inactive; 3T3 cytotox: 50µM*; HEK cytotox: 28µM*; hNpr1 antagonist: -11%

What do the screens show for `COc1cccc(CNC(=O)CNC(=O)c2cccc(-c3ccc(SC)cc3)c2)c1`?
3T3 cytotox: -34%; HEK cytotox: 22µM*

What do the screens show for `COc1ccc(CN2C(=O)[C@@H]3C[C@@H](CN3Cc3ccc(S(C)(=O)=O)cc3)Oc3ccccc32)cc1`?
FLuc inh: inactive; 3T3 cytotox: inconclusive; HEK cytotox: inconclusive; hNpr1 antagonist: -2%

Results for COc1cccc(Nc2cc(CN3CCC(C)(NC(C)=O)CC3)cc(OC)c2)c1 ?
FLuc inh: inactive; 3T3 cytotox: 100µM*; HEK cytotox: 112µM*; hNpr1 antagonist: -1%[70.6 µM]

How did COc1cccc([S+](=O)([O-])N2CCN(C(=O)c3nc4cccnc4n(C4CC4)c3=O)CC2)c1 do in these assays?
3T3 cytotox: -27%; HEK cytotox: inactive

Results for CCNC(=O)c1ccc(CC2CCN(C(C)=O)CC2)cc1 ?
FLuc inh: inactive; 3T3 cytotox: -12%; HEK cytotox: -6%; hNpr1 antagonist: 0%

Results for COCC1CN(C(=O)c2ccc(Cc3c(C)noc3C)o2)CC12CCNCC2 (stereo not drawn) ?
FLuc inh: inactive; 3T3 cytotox: -11%; HEK cytotox: -21%; hNpr1 antagonist: 4%

What do the screens show for `COc1ccc(-c2nc(-c3c(C)noc3C)cc3c2cc(-c2ccccc2)n3C)cn1`?
FLuc inh: inactive; 3T3 cytotox: 50µM*; HEK cytotox: inconclusive; hNpr1 antagonist: -17%[70.6 µM]

Results for CN(Cc1ccccc1)C(=O)c1ccc2c(c1)NC(C)(COc1ccccc1)CO2 (stereo not drawn) ?
FLuc inh: inactive; 3T3 cytotox: 50µM*; HEK cytotox: 71µM*; hNpr1 antagonist: -10%[70.6 µM]

What do the screens show for `COc1ccc(-c2ccc3nc(-c4ccc(F)c(F)c4)oc3c2)c(OC)c1OC`?
FLuc inh: inactive; 3T3 cytotox: inconclusive; HEK cytotox: 89µM*; hNpr1 antagonist: -16%

How did O=C(N[C@H]1CO[C@H]2[C@@H]1OC[C@@H]2Nc1nccc(-c2ccc(-c3ccccc3)cc2)n1)C1CC1 do in these assays?
FLuc inh: inactive; 3T3 cytotox: -9%; HEK cytotox: inconclusive; hNpr1 antagonist: inconclusive

What do the screens show for `C[S+](=O)([O-])N1CCC(c2nnc3n2C(C(=O)NCc2ccccc2)CC3)CC1` (stereo not drawn)?
3T3 cytotox: -15%; HEK cytotox: -19%

What do the screens show for `CN(C)CCNC(=O)c1ccc2c(c1)C1(CCCN(CC3CC3)C1)CN2C` (stereo not drawn)?
FLuc inh: inactive; 3T3 cytotox: 89µM*; HEK cytotox: inconclusive; hNpr1 antagonist: -1%[70.6 µM]

How did Cc1ccc(-c2ccc3nnc(CNC(=O)c4cc(F)ccc4Cl)n3n2)cc1 do in these assays?
FLuc inh: inactive; 3T3 cytotox: inconclusive; HEK cytotox: 32µM*; hNpr1 antagonist: 0%

How did COCCn1c(=O)c(C(=O)N2CCN([S+](=O)([O-])c3ccc(C)cc3)CC2)nc2cccnc21 do in these assays?
3T3 cytotox: 5%; HEK cytotox: inactive

How did CC1=C[C@@H](CNCc2ccc(F)cc2)[C@H](C(C)C)C[C@H]1Cc1nnc(-c2cncn2C)o1 do in these assays?
FLuc inh: inactive; 3T3 cytotox: inconclusive; HEK cytotox: 45µM*; hNpr1 antagonist: -4%[70.6 µM]

What do the screens show for `CC(C)(C)COC(=O)N1C[C@@H](CO)[C@@H]2Oc3c(F)cccc3[C@@H]21`?
3T3 cytotox: 32µM*; HEK cytotox: inconclusive

How did CC(C)C[C@@H]1N[C@H](C(=O)NCc2ccc(F)cc2)Cc2c[nH]c3cccc1c23 do in these assays?
FLuc inh: inactive; 3T3 cytotox: 40µM*; HEK cytotox: 28µM*; hNpr1 antagonist: -16%[70.6 µM]

What do the screens show for `CC(=O)N1CCN(C(=O)c2ccc3oc(-c4ccnc(Cl)c4)nc3c2)CC1`?
3T3 cytotox: -15%[138 µM]; HEK cytotox: -6%[172 µM]

How did CN(C)C(=O)c1cc(-c2ccc(F)cc2)c2nncn2n1 do in these assays?
3T3 cytotox: 1%[138 µM]; HEK cytotox: 3%[172 µM]

Results for COc1ccc(-c2cn3cc(C(=O)NCc4cccc(C(F)(F)F)c4)nc3s2)cc1 ?
3T3 cytotox: inconclusive; HEK cytotox: 35µM*

How did O=C(Nc1ccc(Cl)cc1)c1nc2c(o1)CCN(Cc1nccs1)CC2 do in these assays?
FLuc inh: 22µM*; 3T3 cytotox: inconclusive; HEK cytotox: inconclusive; hNpr1 antagonist: 2.2µM*

What do the screens show for `CC(C)CCNC(=O)c1cnc2n1CCN(Cc1ccc(C(C)C)cc1)CC2`?
FLuc inh: inactive; 3T3 cytotox: inconclusive; HEK cytotox: 56µM*; hNpr1 antagonist: inconclusive

Results for O=C(Cc1cccc(F)c1)N1CCC2(CC1)NC(=O)N(c1cccc(F)c1)N2 ?
FLuc inh: inactive; 3T3 cytotox: inconclusive; HEK cytotox: inconclusive; hNpr1 antagonist: 6%

How did O=C(NC1CCN(c2ccc3nnc(C4CC4)n3n2)CC1)c1ccccc1 do in these assays?
3T3 cytotox: 4%; HEK cytotox: -3%

Results for COc1cccc(-c2cn3cc(C(=O)NCCc4ccc(Cl)cc4)nc3s2)c1 ?
3T3 cytotox: -13%; HEK cytotox: 32µM*

Results for CC(C)c1nc2c(c(-c3ccc(O)cc3)n1)CCN(Cc1ccccc1C(F)(F)F)CC2 ?
FLuc inh: inactive; 3T3 cytotox: 28µM*; HEK cytotox: 35µM*; hNpr1 antagonist: inconclusive
